Most compounds without a hit are left out; they make up all but 21% or so of the library.
NS1 inh: influenza NS1 inhibition; AID 2326; Potency, µM (series often up to 46.1 µM), for inactives: at the highest dose activity, positive = more growth; hit rate 0.4% among 270,000; calls by dose curve; note: potency is the fitted concentration of half-maximal effect; actives are rising curves; nearly all actives have a fitted effect of over 50% in size
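Compounds were scored for reversing the slow growth caused by influenza A NS1 in S. cerevisiae, measured by optical density at 600 nm. Assay medium contained 2% galactose at pH 6.0; NS1-free yeast of the same strain were the positive control.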
Shiga toxin inh: Shiga toxin inhibition | Vero cells, Shiga toxin protein synthesis inhibition reporter | inhibition, % at 38.7 µM | hit rate 9.2% among 290,000; in the data active = inhibition mostly above about 28%, no sharp cut-off; inactive = mostly below about 43%; note: 0% is about no effect
Giardia FBPA inh: Giardia lamblia aldolase inhibition; Potency, µM (top dose mostly 59.6 µM), without a hit: at the highest dose activity, negative = inhibition, actives largely listed as inhibitors; purified Giardia FBPA; A8B2U2; AID 2451; hit rate 0.71% among 290,000; note: potency is the fitted concentration of half-maximal effect; % is set by controls: 0 for no effect and ±100 for the full control effect; nearly all actives have a fitted effect of over 55% in size
Target sequence (A8B2U2 whole entry, looked up): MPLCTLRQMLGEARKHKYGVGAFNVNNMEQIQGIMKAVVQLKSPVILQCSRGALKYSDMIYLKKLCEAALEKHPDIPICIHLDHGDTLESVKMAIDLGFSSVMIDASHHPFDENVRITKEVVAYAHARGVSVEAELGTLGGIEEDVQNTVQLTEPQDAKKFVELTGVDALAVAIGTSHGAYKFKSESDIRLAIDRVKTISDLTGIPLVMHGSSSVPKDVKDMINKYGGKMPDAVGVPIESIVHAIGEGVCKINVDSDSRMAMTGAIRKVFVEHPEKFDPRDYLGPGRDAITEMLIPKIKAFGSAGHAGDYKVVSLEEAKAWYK
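40 nM FBPA preincubated 10 min at RT with compound (up to 57.5 uM final), then substrate plus GAPDH/TPI/NAD/arsenate coupling and diaphorase/resazurin added. Fluorescence read after 20 min at RT, 525/598 nm.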
Pf growth 96h: P. falciparum growth inhibition at 96 hours | Potency, µM (doses to about 28.7 µM), without a hit: at the top dose activity change, negative = inhibition, usual class: inhibitors | AID 504834 | P. falciparum luciferase reporter growth, 96 h | hit rate 6.9% among 320,000; note: potency is the fitted concentration of half-maximal effect; % is set by controls: 0 for no effect and ±100 for the full control effect
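Compounds incubated with erythrocytes infected by luciferase-expressing P. falciparum (2% hematocrit, 0.05% parasitemia final) for 96 hours, 37 C in 5% CO2. Growth inhibition scored as decreased luciferase luminescence.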
Pf growth 48h: P. falciparum growth inhibition at 48 hours (one generation); Potency, µM (highest dose often 28.7 µM), inactives show top-dose activity change, negative = inhibition, actives largely listed as inhibitors; hit rate 5.9% among 310,000; P. falciparum luciferase growth in erythrocytes, 48 h; AID 504832; note: potency is the fitted concentration of half-maximal effect; % is set by controls: 0 for no effect and ±100 for the full control effect
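Read-out is firefly luciferase luminescence from an integrated reporter in P. falciparum, so falling signal marks reduced parasite growth. Infected erythrocytes were at 2% hematocrit and 0.1% parasitemia (final) in Albumax-supplemented RPMI 1640.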
CHX counter: counter-screen for Shiga toxin inhibitors: cycloheximide protein synthesis inhibition. cell reporter, cycloheximide protein synthesis inhibition counterscreen. max response, %. hit rate 12% among 300,000. AID 2314; in the data active = max response mostly above about 13%, no sharp cut-off; inactive = mostly below about 14%; note: read at 38.3 µM for the half of the compounds with a filed dose; 0% is about no effect
An asterisk follows results filed as active; ? = inconclusive; nt = no result given; [ ] = dose if it differs, or a comment. Unless noted, calls come from the whole dose curve; as a rule, active = well fitted curve in the direction sought with a large enough effect; inconclusive = small, poorly fitted or top-dose-only effect, or another doubt; inactive = no such curve, though single readings can be large; an effect the other way counts as inactive or inconclusive.

SMILES	NS1 inh	Shiga toxin inh	Giardia FBPA inh	Pf growth 96h	Pf growth 48h	CHX counter
COC(=O)C/C=C\[C@@H](C)[C@@H]1C=C[C@H](OC(C)=O)[C@H](COC(C)=O)O1	nt	nt	1.0%[12.9 µM]	nt	nt	nt
CCOc1ccc(NC(=O)CC(Cc2cc(C)cc(C)c2)C(=O)O)cc1 (stereo not given)	8.5%	-6.8	4.5%	155.2%	-15.4%	-8.7
CCOc1ncccc1C(=O)Nc1ccc(OC)c(S(=O)(=O)N2CCOCC2)c1	nt	nt	nt	16.1%	31.0%	nt
COc1ccccc1NS(=O)(=O)c1ccc2c(c1)NC(=O)C(C)S2 (stereo not given)	12.0%	14.0	nt	78.0%	?	23.1*
O=[N+]([O-])c1cc(Cl)cc(/C=N\Nc2ccccn2)c1O	-47.3%	-16.8	-1.6%	?	?	-3.2
OCCCNc1nc(-c2ccc(Cl)cc2)nnc1-c1ccccc1	-37.6%	22.5	-0.6%	3.7µM*	?	19.6*
CC1C(=O)C(C)C(c2ccc3c(c2)OCO3)NC1c1ccc2c(c1)OCO2 (stereo not given)	-44.1%	-16.9	-3.0%	22.9%	10.4µM*	-1.3
N#CC1=C(N)Oc2ccc3ccc(O)cc3c2C1c1cccnc1 (stereo not given)	-1.4%	-10.0	-6.4%	?	1.31µM*	-0.7
CCc1ccc(NC2=NCC(c3ccccc3)S2)cc1 (stereo not given)	nt	82.5*	-2.5%	-93.0%	?	58.5*
Cc1oc(C)c2c(=O)ccc3c(c12)OC(N)=C(C#N)C3c1ccccc1 (stereo not given)	8.1%	-5.8	2.1%	74.6%	?	-2.7
Cc1ccccc1NC(=O)Cc1ccccc1	-1.7%	-0.9	0.4%	?	1.4%	-2.5
CC1(C)CCc2c([nH]c3ccccc3c2=O)O1	6.3%	2.3	-3.5%	?	?	7.9
O=C(CSc1ccc(Cl)cc1)NC(=O)NC1CCCC1	nt	nt	nt	-1.8%	-1.5%	nt
COc1ccc(OC)c(/C=C/c2nc3ccccc3[nH]c2=O)c1	-7.2%	-3.1	-13.6%	-2.2%	-19.2%	-2.7
O=C(CSc1nnc(-c2ccccn2)n1Cc1ccco1)c1ccccc1	-20.3%	9.3	-10.8%	-20.0%	-0.8%	-2.3
Cc1ccccc1Nc1nc(N)nc(COC(=O)c2cccc(S(=O)(=O)N(C)c3ccccc3)c2)n1	-17.0%	12.6	2.3%	5.86µM*	?	-2.3
COc1cccc(-c2nc(COc3ccc(Cl)cc3Cl)no2)c1	-0.5%	14.1	-10.1%	26.5%	9.9%	13.8*
CC(C)(C)C(=O)Cn1ncc(N2CCCC2)c(Br)c1=O	2.8%	138.0*	-6.6%	275.8%	124.9%	36.3*
COc1ccccc1/C=C/C(=O)c1ccc(Cl)cc1	-4.0%	83.1*	-7.7%	?	?	42.2*
COc1ccccc1N(O)C1CC(=O)N(c2ccc(Br)cc2)C1=O (stereo not given)	-16.7%	41.9*	-19.1%	16.1%	4.1%	27.0*
CCOC(=O)/C(C#N)=C/c1c(N2CCN(Cc3ccc4c(c3)OCO4)CC2)nc2c(C)cccn2c1=O	5.0%	-6.9	-7.6%	?	3.7µM*	-3.5
O=C(NN=C(Cc1ccccc1)Cc1ccccc1)c1ccccc1F	nt	90.7*	-3.6%	22.8%	7.1%	37.5*
COc1ccc(-c2ccc3ccccc3n2)cc1OC	-16.1%	132.6*	-1.4%	158.8%	56.0%	46.0*
COc1ccc(CN2CCNC(=O)C2CC(=O)NCCCC2CCCC2)c(C)c1C (stereo not given)	16.8%	16.1	-21.7%	4.4%	-1.1%	-1.5
O=C1c2ccccc2C(=O)N1CC1c2ccccc2CCN1C(=O)C1CCCCC1 (stereo not given)	1.1%	2.2	11.5%	11.7µM*	nt	1.5
SMILES	NS1 inh	Shiga toxin inh	Giardia FBPA inh	Pf growth 96h	Pf growth 48h	CHX counter
CC(=O)Nc1sc2c(c1C(c1ccccc1)N1CCOCC1)CCCC2 (stereo not given)	1.5%	20.5	1.0%	nt	?	10.3
Cc1ccc(C(=O)Nc2nc3ccccc3c(=O)s2)cc1	5.7%	101.4*	?	16.6%	20.5%	43.5*
CCCC(=O)N(Cc1cccnc1)c1nc2c(OC)ccc(Cl)c2s1	0.7%	-6.5	nt	11.7µM*	?	-8.2
Cc1noc(C)c1C(=O)N1CCC2(CCCN(C(=O)Nc3cccc(C#N)c3)C2)CC1	nt	nt	14.0%	nt	nt	nt
CCN(CC(=O)Nc1c(F)cccc1F)C(=O)CNC(=O)c1ccc(Br)o1	nt	nt	nt	65.5%	13.6%	nt
COc1ccccc1C(=O)Nc1ccc2c(c1)CN(Cc1cnc(C)s1)CC2	-6.1%	29.0*	nt	?	?	11.5*
COc1ccc(NC(=O)CSc2ccc(-c3cccnc3)nn2)cc1	4.5%	-5.8	-4.1%	?	?	-2.8
CC(=O)C1=C(C)NC(SCC(=O)c2ccc(F)cc2)=C(C#N)C1c1ccco1 (stereo not given)	-67.8%	5.4	-26.7%	?	nt	4.2
c1ccc(NC2=NCCN2CCC2CCCC2)cc1	-14.6%	-3.5	3.4%	6.4%	26.8%	1.9
CC(=O)Nc1nc(=O)c2ccccc2s1	-2.6%	31.8	0.9%	-27.5%	26.5%	-6.7
Cc1cc(SCc2cccc(C(F)(F)F)c2)nc(=O)[nH]1	27.5%	1.5	8.7%	1.1%	14.5%	11.4
Cc1ccccc1NC(=O)C1CC(=O)N(Cc2ccccc2)C1 (stereo not given)	nt	-5.3	3.3%	-27.0%	-20.3%	-0.9
O=c1c2c(nc3cc(-c4ccccc4)[nH]n13)CCC2	-4.4%	94.8*	-4.9%[12.9 µM]	?	151.5%	57.5*
COc1ccc2c(=O)cc(-c3ccncc3)oc2c1OC	0.0%	nt	nt	nt	nt	nt
CC(C)(C)CN1CCC(Oc2cccc(C(=O)N3CCC[C@H]3CO)c2)CC1	-6.1%	1.9	2.2%	14.0%	27.5%	-2.6
CCc1noc(C)c1C(=O)Nc1nc2c(C)cc(C)cc2s1	nt	nt	nt	46.2%	3.9%	nt
COc1ccc(OC)c(NS(=O)(=O)c2ccc(-c3coc(C)n3)cc2)c1	-13.0%	-8.5	-0.7%	-13.6%	11.3%	-2.8
CCOc1ccc(-c2cc(C(=O)NN=C3CCN(C)CC3)[nH]n2)cc1	nt	60.1*	1.9%	20.3%	0.7%	24.8*
C=CCCc1ccc(C#N)c(SCc2c(C(=O)OCC)c3cc(OC(C)=O)c(Br)cc3n2C)n1	1.4%	-2.9	2.4%	0.0%	5.22µM*	-2.7
COc1ccc(-c2nc(CS(=O)CC(=O)N3CCOCC3)c(C)o2)cc1OC (stereo not given)	-1.9%	-7.5	nt	?	7.1%	-5.4
Cc1ccc(NC(=S)N/N=C2\CC3CC=CC23)c(C)c1 (stereo not given)	nt	56.1	-15.9%	?	-1.6%	20.1*
CCOC(=O)N1CCN(C(=O)C2CCCN(c3nc4ccc(OCC)cc4s3)C2)CC1 (stereo not given)	-30.6%	29.9*	-6.0%	-15.0%	?	13.4
